Measured values: PubChem BioAssay
Values without a mark were called inactive. Active and inactive are the calls of the source. Rule as the data show it, unless noted: active = inhibition above about 42%; inactive = the rest.

System: not listed separately
Test: StAR promoter reporter inhibitors, counter-screen for LRH-1 inverse agonist project, cell-based, luminescence, high throughput (AID 651611; in the data active = inhibition above about 28%)
Conditions: StAR promoter luciferase reporter counterscreen, at 3.6 µM, hits give high values

Which inhibition does the source give for Cc1c([N+](=O)[O-])cc(C(=O)Nc2ccc(Cc3ccncc3)cc2)cc1[N+](=O)[O-] here?
The inhibition was 7.17%.

For Cc1cccc(-c2cc(NCCc3cccnc3)n3nccc3n2)c1, which inhibition is on record?
Its inhibition is 14.2%.

Which inhibition does the source give for CC1(C)CC(=O)C=C(c2ccc3c(c2)OCO3)C1 here?
Its inhibition is -7.31%.

Which inhibition does the source give for COc1ccc(-c2c(-c3ccccc3)c(C(=O)C(=O)NCCCN(C)C)n3ccc4cc(OC)c(OC)cc4c23)cc1OC here?
The inhibition was 20.4%.

For O=C(Cc1c(F)cccc1Cl)Nc1ccncc1, which inhibition is on record?
Its inhibition is 3.12%.

Which inhibition does the source give for COc1cc(C(=O)Nc2ccccc2C(=O)Nc2ccccn2)cc(OC)c1OC here?
Its inhibition is 61.2% (active).

With CN(C)S(=O)(=O)c1cccc(C(=O)OCC(=O)Nc2ccc3c(c2)OCCO3)c1 as the molecule, how does the inhibition read?
Its inhibition is 17.9%.

For CCOc1ccc(NC(=O)Cn2nc(-c3ccccc3Cl)n(CC)c2=S)cc1, which inhibition is on record?
Its inhibition is 1.73%.

For O=C(Nc1ccc(Oc2ccccc2)cc1)c1csc([C@H]2C[C@H](O)[C@@H](CO)O2)n1, which inhibition is on record?
The inhibition was 27.6%.

For COc1ccc(-c2cc(NC=O)c3ncc(-c4ccc(C(C)=O)cc4)n3c2)cn1, which inhibition is on record?
The inhibition was 41.6% (active).

For CCOC(=O)c1ccc(N2CCN(C(=O)c3ccccc3)CC2)c(NC(=O)c2ccco2)c1, which inhibition is on record?
The inhibition was 26.2%.

Which inhibition does the source give for O=C(Nc1cc(Cl)ccc1-n1cncn1)c1ccc([N+](=O)[O-])o1 here?
Its inhibition is 27%.

With CCCc1cc(NCCOCCO)n2c(nc3ccccc32)c1C#N as the molecule, how does the inhibition read?
The inhibition was 4.93%.

With CCOc1ccc(CCNC(=O)COC(=O)c2cccnc2OCC)cc1OCC as the molecule, how does the inhibition read?
The inhibition was 2.1%.

With Cc1ccc(-c2nn3c(C)nnc3s2)cc1NC(=O)c1ccco1 as the molecule, how does the inhibition read?
Its inhibition is 7.12%.

For Cc1c(Cl)cccc1NC(=O)CS(=O)(=O)c1ccccc1, which inhibition is on record?
Its inhibition is 13.4%.

For COc1ccc(OCCNC(=O)C2(C)CCN2Cc2ccc(SC)cc2)cc1 (stereo not given), which inhibition is on record?
The inhibition was 1.32%.

With CCOc1ccc(Br)cc1C1=NN(C(C)=O)C(c2ccc([N+](=O)[O-])s2)O1 (stereo not given) as the molecule, how does the inhibition read?
Its inhibition is 17.9%.

With Oc1cccc(Nc2nc(N3CCOCC3)nc(N3CCOCC3)n2)c1 as the molecule, how does the inhibition read?
Its inhibition is 24.7%.

Which inhibition does the source give for CCN(CC)C1=CC(=O)OC12CCCCC2 here?
Its inhibition is 2.42%.

Which inhibition does the source give for O=C(NCc1cccc(C(F)(F)F)c1)c1cc(-c2ccccc2)nn1CC1CC(c2cccnc2)=NO1 (stereo not given) here?
The inhibition was 13%.

With O=C(Nc1ccc2oc(-c3ccccc3F)nc2c1)c1ccc([N+](=O)[O-])o1 as the molecule, how does the inhibition read?
The inhibition was -5.27%.

Which inhibition does the source give for Cc1cc(OCC(=O)Nc2ccc(OCc3ccccc3)cc2)nc(C(C)C)n1 here?
Its inhibition is -0.66%.

Which inhibition does the source give for Cc1onc(-c2ccccc2Cl)c1C(=O)O/N=C(\N)c1ccc([N+](=O)[O-])o1 here?
Its inhibition is 10.8%.

For O=C(c1ccccc1)N1CCN(c2ccc([N+](=O)[O-])c(N3CCOCC3)c2)CC1, which inhibition is on record?
The inhibition was 9.16%.

Which inhibition does the source give for COCCNc1ncnc2c1ncn2[C@H]1CN(CCc2ccccc2)C[C@@H](CO)O1 here?
The inhibition was 9.96%.

Which inhibition does the source give for C=CCNc1sc(C(=O)c2ccccc2)c(N)c1C#N here?
The inhibition was 13.8%.

For COc1ccc(CNC(=O)O[C@@H]2C[C@H]3C(=O)N(c4ccccc4)C(=O)[C@H]3[C@@]3(CN(S(=O)(=O)c4ccc(C)cc4)C[C@H]3C)[C@@H]2O)cc1OC, which inhibition is on record?
The inhibition was 9.47%.

Which inhibition does the source give for COC(=O)c1ccc([C@H](NC(=O)c2ccco2)[C@]2(C)C[C@H]2C2CCCCC2)cc1 here?
Its inhibition is 4.8%.

Which inhibition does the source give for OCCCNc1ncnc2oc(-c3ccccc3)c(-c3ccccc3)c12 here?
Its inhibition is 9.63%.

Which inhibition does the source give for COc1ccc(NC(=O)CSc2ncnc3c2cnn3Cc2ccccc2)cc1 here?
Its inhibition is 16.1%.

Which inhibition does the source give for Cc1ccc(CNC(=O)CN2C(=O)NC3(CCCC3)C2=O)cc1 here?
Its inhibition is 5.83%.

With Cc1cc(C(=O)CSc2nnnn2-c2ccccc2)c(C)n1-c1ccc2c(c1)OCO2 as the molecule, how does the inhibition read?
Its inhibition is 0.11%.

Which inhibition does the source give for C[C@H](CO)N1C[C@H](C)[C@H](CN(C)Cc2ccncc2)Oc2cc(-c3ccccc3F)ccc2S1(=O)=O here?
The inhibition was 12.8%.

With Clc1ccccc1-c1nnc2sc(-c3ccncc3)nn12 as the molecule, how does the inhibition read?
The inhibition was 15.3%.

Which inhibition does the source give for CCOc1ccc(C(=O)c2cc([N+](=O)[O-])ccc2Cl)cc1 here?
The inhibition was 12.6%.

With O=C(c1ccc([N+](=O)[O-])o1)N1CCN(c2nc3c(Cl)cccc3s2)CC1 as the molecule, how does the inhibition read?
Its inhibition is 10.8%.

For COc1ccc(-c2nnc(NC(=O)c3ccc([N+](=O)[O-])o3)o2)c(OC)c1, which inhibition is on record?
Its inhibition is 15.5%.

For Cc1onc(-c2c(F)cccc2Cl)c1C(=O)Oc1ccccc1, which inhibition is on record?
The inhibition was -12.8%.

With Cc1ccc(NC(=O)COC(=O)C(NS(=O)(=O)c2ccc(Cl)cc2)C(C)O)c(Br)c1 (stereo not given) as the molecule, how does the inhibition read?
The inhibition was 3.18%.

Molecular target: Nuclear receptor subfamily 5 group A member 2 (Homo sapiens) (UniProt O00482)
Sequence (O00482 whole entry, looked up): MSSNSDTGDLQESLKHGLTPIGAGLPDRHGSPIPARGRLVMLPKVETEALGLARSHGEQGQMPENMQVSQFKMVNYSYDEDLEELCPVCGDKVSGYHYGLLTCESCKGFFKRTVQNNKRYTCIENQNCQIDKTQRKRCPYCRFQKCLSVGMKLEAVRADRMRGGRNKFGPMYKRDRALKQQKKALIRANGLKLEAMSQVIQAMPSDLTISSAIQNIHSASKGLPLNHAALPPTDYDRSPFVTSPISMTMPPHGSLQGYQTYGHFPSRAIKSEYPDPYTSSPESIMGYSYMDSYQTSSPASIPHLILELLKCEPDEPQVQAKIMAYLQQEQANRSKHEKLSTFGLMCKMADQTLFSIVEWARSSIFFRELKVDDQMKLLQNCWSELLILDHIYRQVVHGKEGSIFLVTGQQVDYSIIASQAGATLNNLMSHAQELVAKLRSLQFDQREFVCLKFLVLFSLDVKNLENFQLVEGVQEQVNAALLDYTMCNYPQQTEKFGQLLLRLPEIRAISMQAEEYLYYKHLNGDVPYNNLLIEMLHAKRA
Test: LRH-1 (NR5A2) inverse agonists, retest, confirmation, cell-based, luminescence (AID 651613);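 also: HEK293T cells co-transfected with LRH-1 and StAR promoter luciferase reporter; 0% = vehicle wells and 100% = parental cells lacking receptor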
Conditions: cell-based LRH-1 luciferase reporter, inverse agonism; at 3.6 µM; hits give high values

Which inhibition does the source give for Cc1c([N+](=O)[O-])cc(C(=O)Nc2ccc(Cc3ccncc3)cc2)cc1[N+](=O)[O-] here?
Its inhibition is 48.7% (active).

Which inhibition does the source give for Cc1cccc(-c2cc(NCCc3cccnc3)n3nccc3n2)c1 here?
Its inhibition is 51.1% (active).

Which inhibition does the source give for CC1(C)CC(=O)C=C(c2ccc3c(c2)OCO3)C1 here?
Its inhibition is 40.6%.

For COc1ccc(-c2c(-c3ccccc3)c(C(=O)C(=O)NCCCN(C)C)n3ccc4cc(OC)c(OC)cc4c23)cc1OC, which inhibition is on record?
The inhibition was 40.9%.

With O=C(Cc1c(F)cccc1Cl)Nc1ccncc1 as the molecule, how does the inhibition read?
The inhibition was 45% (active).

For COc1cc(C(=O)Nc2ccccc2C(=O)Nc2ccccn2)cc(OC)c1OC, which inhibition is on record?
Its inhibition is 45.9% (active).

With CN(C)S(=O)(=O)c1cccc(C(=O)OCC(=O)Nc2ccc3c(c2)OCCO3)c1 as the molecule, how does the inhibition read?
The inhibition was 51.5% (active).

With CCOc1ccc(NC(=O)Cn2nc(-c3ccccc3Cl)n(CC)c2=S)cc1 as the molecule, how does the inhibition read?
The inhibition was 60.4% (active).

Which inhibition does the source give for O=C(Nc1ccc(Oc2ccccc2)cc1)c1csc([C@H]2C[C@H](O)[C@@H](CO)O2)n1 here?
The inhibition was 56.6% (active).

For COc1ccc(-c2cc(NC=O)c3ncc(-c4ccc(C(C)=O)cc4)n3c2)cn1, which inhibition is on record?
Its inhibition is 66% (active).

For CCOC(=O)c1ccc(N2CCN(C(=O)c3ccccc3)CC2)c(NC(=O)c2ccco2)c1, which inhibition is on record?
The inhibition was 38.6%.

For O=C(Nc1cc(Cl)ccc1-n1cncn1)c1ccc([N+](=O)[O-])o1, which inhibition is on record?
Its inhibition is 61.9% (active).

Which inhibition does the source give for CCCc1cc(NCCOCCO)n2c(nc3ccccc32)c1C#N here?
The inhibition was 45.1% (active).

Which inhibition does the source give for CCOc1ccc(CCNC(=O)COC(=O)c2cccnc2OCC)cc1OCC here?
Its inhibition is 53.3% (active).

For Cc1ccc(-c2nn3c(C)nnc3s2)cc1NC(=O)c1ccco1, which inhibition is on record?
The inhibition was 63.2% (active).

For Cc1c(Cl)cccc1NC(=O)CS(=O)(=O)c1ccccc1, which inhibition is on record?
Its inhibition is 55.1% (active).

Which inhibition does the source give for COc1ccc(OCCNC(=O)C2(C)CCN2Cc2ccc(SC)cc2)cc1 (stereo not given) here?
Its inhibition is 46% (active).

With CCOc1ccc(Br)cc1C1=NN(C(C)=O)C(c2ccc([N+](=O)[O-])s2)O1 (stereo not given) as the molecule, how does the inhibition read?
The inhibition was 66.8% (active).

For Oc1cccc(Nc2nc(N3CCOCC3)nc(N3CCOCC3)n2)c1, which inhibition is on record?
The inhibition was 45% (active).

Which inhibition does the source give for CCN(CC)C1=CC(=O)OC12CCCCC2 here?
The inhibition was 51.2% (active).

Which inhibition does the source give for O=C(NCc1cccc(C(F)(F)F)c1)c1cc(-c2ccccc2)nn1CC1CC(c2cccnc2)=NO1 (stereo not given) here?
The inhibition was 36.4%.

For O=C(Nc1ccc2oc(-c3ccccc3F)nc2c1)c1ccc([N+](=O)[O-])o1, which inhibition is on record?
The inhibition was 46% (active).

For Cc1cc(OCC(=O)Nc2ccc(OCc3ccccc3)cc2)nc(C(C)C)n1, which inhibition is on record?
Its inhibition is 48% (active).

With Cc1onc(-c2ccccc2Cl)c1C(=O)O/N=C(\N)c1ccc([N+](=O)[O-])o1 as the molecule, how does the inhibition read?
Its inhibition is 66.3% (active).

With O=C(c1ccccc1)N1CCN(c2ccc([N+](=O)[O-])c(N3CCOCC3)c2)CC1 as the molecule, how does the inhibition read?
The inhibition was 39.5%.

For COCCNc1ncnc2c1ncn2[C@H]1CN(CCc2ccccc2)C[C@@H](CO)O1, which inhibition is on record?
Its inhibition is 28.4%.

Which inhibition does the source give for C=CCNc1sc(C(=O)c2ccccc2)c(N)c1C#N here?
Its inhibition is 43.6% (active).

With COc1ccc(CNC(=O)O[C@@H]2C[C@H]3C(=O)N(c4ccccc4)C(=O)[C@H]3[C@@]3(CN(S(=O)(=O)c4ccc(C)cc4)C[C@H]3C)[C@@H]2O)cc1OC as the molecule, how does the inhibition read?
The inhibition was 18.4%.

Which inhibition does the source give for COC(=O)c1ccc([C@H](NC(=O)c2ccco2)[C@]2(C)C[C@H]2C2CCCCC2)cc1 here?
Its inhibition is 30.3%.

Which inhibition does the source give for OCCCNc1ncnc2oc(-c3ccccc3)c(-c3ccccc3)c12 here?
Its inhibition is 35.1%.

Which inhibition does the source give for COc1ccc(NC(=O)CSc2ncnc3c2cnn3Cc2ccccc2)cc1 here?
The inhibition was 49.6% (active).

With Cc1ccc(CNC(=O)CN2C(=O)NC3(CCCC3)C2=O)cc1 as the molecule, how does the inhibition read?
Its inhibition is 33.5%.

Which inhibition does the source give for Cc1cc(C(=O)CSc2nnnn2-c2ccccc2)c(C)n1-c1ccc2c(c1)OCO2 here?
Its inhibition is 42.3% (active).

With C[C@H](CO)N1C[C@H](C)[C@H](CN(C)Cc2ccncc2)Oc2cc(-c3ccccc3F)ccc2S1(=O)=O as the molecule, how does the inhibition read?
The inhibition was 64.6% (active).

With Clc1ccccc1-c1nnc2sc(-c3ccncc3)nn12 as the molecule, how does the inhibition read?
The inhibition was 52.6% (active).

For CCOc1ccc(C(=O)c2cc([N+](=O)[O-])ccc2Cl)cc1, which inhibition is on record?
The inhibition was 42.3% (active).

Which inhibition does the source give for O=C(c1ccc([N+](=O)[O-])o1)N1CCN(c2nc3c(Cl)cccc3s2)CC1 here?
The inhibition was 64.6% (active).

Which inhibition does the source give for COc1ccc(-c2nnc(NC(=O)c3ccc([N+](=O)[O-])o3)o2)c(OC)c1 here?
The inhibition was 63.4% (active).

With Cc1onc(-c2c(F)cccc2Cl)c1C(=O)Oc1ccccc1 as the molecule, how does the inhibition read?
Its inhibition is 41.9% (active).

With Cc1ccc(NC(=O)COC(=O)C(NS(=O)(=O)c2ccc(Cl)cc2)C(C)O)c(Br)c1 (stereo not given) as the molecule, how does the inhibition read?
Its inhibition is 55.3% (active).
